Assay outcomes: PubChem BioAssay, National Center for Advancing Translational Sciences (NCATS)
KB-V1 cytotox: qHTS assay for MDR1-selective chemotherapeutics: Primary screen using the drug-selected MDR subline cells KB-V1; KB-V1 MDR cells viability, CellTiter-Glo, 72 h; Potency, µM (titrated, usually from 46.1 µM), hits mostly cytotoxic; actives 3.4% (n = 400,000); AID 1347076, 2019; further: potency means the concentration at half of the fitted maximal effect; on the % scale 0 is the no-effect control and ±100 the full control effect; nearly all actives have a fitted effect of over 60% in size
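Drug-selected KB-V1 cells, grown in DMEM lacking phenol red with 10% FBS, receive compound titrations; after three days at 37 degrees C, surviving cell ATP is quantified by CellTiter-Glo luminescence and responses normalized and curve-fitted.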
MCF10A rereplic: A quantitative high throughput screen for small molecules that induce DNA re-replication in MCF 10a normal breast cells; Potency, µM (top dose mostly 46.1 µM), without a hit: at the highest dose activity, positive = re-replication, usual class: activators; AID 624296, 2012; actives 2.9% (n = 350,000); MCF 10A DNA re-replication, Hoechst nuclear intensity, 48 h; further: potency means the concentration at half of the fitted maximal effect; % of control where 0% means no effect; nearly all actives have a fitted effect of over 50% in size
IL-1B inflam inh: qHTS for Inhibitors of Inflammasome Signaling: IL-1-beta AlphaLISA Primary Screen; THP-1 LPS/ATP IL-1B secretion, AlphaLISA, 16 h; stronger effect = lower value; activity change, % at 57.5 µM; actives 4.7% (n = 360,000); AID 743279, 2014; in the data active means activity change below about -50%; inconclusive means mostly about -30% to -49%; further: on the % scale 0 is the no-effect control and ±100 the full control effect
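THP-1 cells pretreated 1 hr with compounds (up to 57.5 uM final), then stimulated with LPS (250 ng/mL final) plus ATP (1.25 mM final); secreted IL-1B measured by AlphaLISA after 16 hr, decreased signal indicating inhibition.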
KB-3-1 tox: qHTS assay for MDR1-selective chemotherapeutics: Primary screen using the parental adenocarcinoma cell KB-3-1. KB-3-1 viability, CellTiter-Glo ATP luminescence, 72 h. Potency, µM (series often up to 46.1 µM), most hits filed as cytotoxic. actives 1.4% (n = 400,000); further: potency means the concentration at half of the fitted maximal effect; on the % scale 0 is the no-effect control and ±100 the full control effect; nearly all actives have a fitted effect of over 60% in size
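Parental KB-3-1 adenocarcinoma cells in phenol-red-free DMEM with 10% FBS were pin-treated with compounds at several concentrations, incubated 72 h at 37 °C, and viability read by CellTiter-Glo luminescence; concentration-effect curves were fitted after normalization.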
SW480 rereplic: A quantitative high throughput screen for small molecules that induce DNA re-replication in SW480 colon adenocarcinoma cells | Potency, µM (titrated, usually from 46.1 µM), for the others: at the highest dose re-replication activation, actives largely listed as activators | actives 1.8% (n = 340,000) | SW480 DNA re-replication, Hoechst DNA content imaging, 48 h; further: potency means the concentration at half of the fitted maximal effect; % of control where 0% means no effect; nearly all actives have a fitted effect of over 55% in size
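Hoechst fluorescence of nuclei (405 nm excitation, 500-530 nm emission) measured by plate-scanning imager after 48 hr compound exposure at 37 C; re-replication scored as increased number of nuclei with elevated intensity.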
* hit, by the source's call; i = inactive; ? = inconclusive; . = no result given; ! = a repeat was not active; [ ] = another dose, or the depositor's remark. In the library only some 9.9% were active in any assay of this set; here they are far more common. Unless noted, the call rests on the fitted dose curve; in most records, active means well fitted curve in the direction sought with a large enough effect; inconclusive means small, poorly fitted or top-dose-only effect, or another doubt; inactive means no such curve, though single readings can be large; an effect the other way counts as inactive or inconclusive.

SMILES	KB-V1 cytotox	MCF10A rereplic	IL-1B inflam inh	KB-3-1 tox	SW480 rereplic
C=C1C(=O)O[C@H]2C[C@@H](C)[C@@H]3C=CC(=O)[C@@]3(C)C[C@H]12	?	2.9µM*	-111*	?	?
C=C(C)C(Cc1c(OC)ccc(C(=O)/C=C/c2ccc(O)cc2)c1O)OO (stereo not given)	i	61%	-70*	i	?
CCN(CC)CCO[C@H]1CC[C@@]2(C)C(=CC[C@@H]3[C@H]2CC[C@]2(C)C(=O)CC[C@H]32)C1	.	12%	.	.	-4%
O=[N+]([O-])c1cccc(CN2CC=C(c3ccc(F)cc3)CC2)c1	i	6%	-24	9.2µM*	-6%
COc1ccc(CCNCc2ccncc2)cc1	i	?	4	i	-1%
C=CCN1C(=O)NC(=O)/C(=C/c2ccc(OC)c(COc3ccc(NC(C)=O)cc3)c2)C1=O	?	?	13	?	16µM*
C[C@]12CCC3C(C[C@@H](O)[C@H]4C[C@@H](O)CC[C@]34C)C1CC[C@@H]2O (stereo not given in full)	i	-43%	-6	i	-20%
CC(Cc1cnccn1)NCc1c(C(=O)N2CCCCCCC2)nc2ccc(Cl)cn12 (stereo not given)	i	-3%	-15	i	0%
C[C@H]1C/C=C/[C@H]2[C@H](O)[C@H](C)[C@@](C)(O)[C@H]3[C@H](Cc4ccccc4)NC(=O)[C@]32[C@H](O)/C=C/[C@](C)(O)C1	i	?	-20	i	?
O=c1oc(-c2cccc(C(F)(F)F)c2)nn1-c1ccc(C(F)(F)F)cn1	i	?	.	?	-6%
COC(=O)C1=C(C(=O)OC)SC2(S1)C(C(=O)OC)=C(C(=O)OC)Sc1c2ssc1=O	?	?	-95*	?	1µM*
CC(C)OCCCNC(=O)c1c(N)n(Cc2cccs2)c2nc3ccccc3nc12	?	1.8µM*	-63*	?	3.7µM*
CC(C)CCC(=O)OC1CCC2C3CCC4=CC(=O)CC[C@]4(C)C3CC[C@]12C (stereo not given in full)	.	?	.	.	1%
COC(=O)C[C@](O)(CCCC(C)(C)O)C(=O)O[C@@H]1C(OC)=C[C@]23CCCN2CCc2cc4c(cc2[C@H]13)OCO4	.	?	.	.	26%
CC(O)C1C=CC=CC(=O)OC2CC3OC4C5OC5(C)C(O)CC4(COC(=O)C(O)C(C)CCO1)C2(C)C31CO1 (stereo not given)	?	?	-100*	0.21µM*	1.8µM*
Cc1cc(C(=O)O)oc(=O)c1	i	0%	37	i	-53%
CN(C)c1ccc(CCN2CCOCC2)cc1	i	1%	11	i	-48%[9.22 µM]
Cc1nonc1OCCNCCNc1ccc([N+](=O)[O-])c2cccnc12	?	2%	?	?	-26%
COC(=O)CSc1cc([N+](=O)[O-])cc2c1c(C1OCCO1)nn2-c1ccccc1	i	?	18	i	-1%
COC(=O)C1=C(c2ccc(F)cc2OCc2ccccc2)C[C@@H]2CC[C@H]1N2C(=O)NCc1ccc(F)cc1	i	?	-19	?	0.52µM*
CC(C)c1ccc(OCC(=O)N2CCN(CCc3ccccn3)CC2)cc1	i	.	.	i	.
CCOC(=O)/C=C(C)/C=C/CC(C)CCCC(C)C (stereo not given)	.	0%	.	.	-1%
CCCCNC(=O)c1c(N)n(CCCOC)c2nc3ccccc3nc12	18µM*	10µM*	?	i	2.1µM*
c1ccc(OCc2ccc(CCCN3CCOCC3)cc2)cc1	i	24µM*!	4	i	3%
O=P(O)(O)Cc1c(Cl)cccc1Cl	i	-1%	22	i	-700%
